The entries come from a sample that favours hits as a whole.
IL1B secr inh: blocks inflammasome-driven IL-1 beta release | hit rate 4.7% among 360,000 | AID 743279 | THP-1 LPS/ATP IL-1B secretion, AlphaLISA, 16 h; active compounds read low | activity change, % at 57.5 µM; in the data active means activity change below about -50%; inconclusive means mostly about -30% to -49%
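THP-1 cells pretreated 1 hr with compounds (up to 57.5 uM final), then stimulated with LPS (250 ng/mL final) plus ATP (1.25 mM final); secreted IL-1B measured by AlphaLISA after 16 hr, decreased signal indicating inhibition.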
TDP1 cell noCPT: qHTS for Inhibitors of human tyrosyl-DNA phosphodiesterase 1 (TDP1): qHTS in cells in absence of CPT. DT40 Tdp1-/- hTDP1 cells, no CPT, ATP luminescence, 48 h. Potency, µM (top dose mostly 46.2 µM), without a hit: at the highest dose activity change, negative = growth inhibition, hits mostly inhibitors. hit rate 15% among 420,000. AID 686978, 2013; further: potency means the concentration at half of the fitted maximal effect; nearly all actives have a fitted effect of over 55% in size
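Cells were dispensed at 400 per well, compounds added by pin tool, plates incubated ≥48 hr at 37 °C, then CellTiter-Glo added for 30 min at room temperature before luminescence reading. Line: DT40 Tdp1-/- complemented with hTDP1; camptothecin omitted.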
ALOX12 inh: inhibitors of human 12S-lipoxygenase ALOX12; purified 12hLO, xylenol orange hydroperoxide absorbance; P18054; hit rate 1.1% among 580,000; AID 1671190; Potency, µM (series often up to 108 µM), without a hit: top-dose activity change, negative = inhibition, usual class: inhibitors; further: potency means the concentration at half of the fitted maximal effect
Target sequence (P18054 whole entry, looked up): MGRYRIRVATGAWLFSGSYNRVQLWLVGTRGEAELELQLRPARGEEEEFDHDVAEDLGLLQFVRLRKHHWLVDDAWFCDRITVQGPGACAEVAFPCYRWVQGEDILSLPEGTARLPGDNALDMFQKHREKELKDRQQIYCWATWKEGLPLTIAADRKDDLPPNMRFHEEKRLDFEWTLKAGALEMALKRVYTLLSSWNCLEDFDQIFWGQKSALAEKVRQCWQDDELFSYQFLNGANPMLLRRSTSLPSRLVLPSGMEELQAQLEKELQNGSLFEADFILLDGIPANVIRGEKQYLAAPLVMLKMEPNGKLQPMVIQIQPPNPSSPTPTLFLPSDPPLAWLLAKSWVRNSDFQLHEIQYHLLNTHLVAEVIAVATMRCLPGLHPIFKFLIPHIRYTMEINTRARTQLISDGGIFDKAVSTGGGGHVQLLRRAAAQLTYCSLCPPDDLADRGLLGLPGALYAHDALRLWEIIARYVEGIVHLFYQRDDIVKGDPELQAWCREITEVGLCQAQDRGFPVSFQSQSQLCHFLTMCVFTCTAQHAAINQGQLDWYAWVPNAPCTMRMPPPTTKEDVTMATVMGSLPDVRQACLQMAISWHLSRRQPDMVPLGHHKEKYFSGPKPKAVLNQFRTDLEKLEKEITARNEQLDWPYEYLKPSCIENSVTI
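Purified human 12hLO at 150 nM in 25 mM Hepes, 0.01% Triton X-100, pH 7.0, preincubated 15 min at room temperature with compound. Reaction started with 40 uM arachidonic acid, 30 min at room temperature. Hydroperoxide measured by Fe-xylenol orange, 573/405 nm absorbance ratio.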
HT1080-NT tox: kills 2HG-producing HT-1080-NT fibrosarcoma cells; HT-1080-NT fibrosarcoma viability, CellTiter-Glo ATP luminescence, 48 h; Potency, µM (series often up to 46.1 µM), for inactives: top-dose activity, negative = less viability, most hits filed as cytotoxic; hit rate 1.6% among 360,000; AID 686970;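 further: NT is the 2HG producing partner of a matched IDH1 knockdown line; potency means the concentration at half of the fitted maximal effect; 0% = DMSO-treated cells and -100% = media-only wells without cells; nearly all actives have a fitted effect of over 55% in size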
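A 48-hour cytotoxicity screen used HT-1080-NT cells plated 2 hours before compound delivery. ATP-based CellTiter-Glo luminescence measured viability, normalized to DMSO and no-cell controls.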
HT1080 IDH1KD tx: toxicity to HT-1080 IDH1 knockdown cells (counter line); HT-1080 IDH1 knockdown viability, ATP luminescence, 48 h; Potency, µM (doses to about 46.1 µM), for inactives: top-dose activity, negative = toxicity, most hits filed as cytotoxic; hit rate 2% among 360,000; AID 686971;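 further: potency means the concentration at half of the fitted maximal effect; 0% = DMSO wells and -100% = cell-free medium wells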
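HT-1080-IDH1KD cells (IDH1 knocked down), 750/well in RPMI with 5% FBS, treated with compound 48 h at 37 degrees C. Viability by CellTiter-Glo luminescence, normalised to DMSO and no-cell wells; concentration-response curves classed.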
TDP1 cell CPT: growth inhibition of DT40 Tdp1-/-;hTDP1 cells with camptothecin (screen for TDP1 inhibitors); chicken DT40 Tdp1-/-;hTDP1 cells + 20 nM CPT, ATP luminescence, 48 h; Potency, µM (series often up to 46.2 µM), without a hit: at the highest dose activity change, negative = growth inhibition, hits mostly inhibitors; hit rate 12% among 420,000; further: potency means the concentration at half of the fitted maximal effect; nearly all actives have a fitted effect of over 55% in size
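Chicken DT40 Tdp1-/- cells stably complemented with human TDP1 were seeded at 400 cells/well in medium containing 20 nM camptothecin, exposed to pin-transferred compounds, and grown at 37 °C for at least 48 hr. Viability was read as ATP luminescence.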
* hit, by the source's call; ? = inconclusive; / = not tested or not shown; [ ] = remark or other dose. Unless noted, the call rests on the fitted dose curve; in most records, active means well fitted curve in the direction sought with a large enough effect; inconclusive means small, poorly fitted or top-dose-only effect, or another doubt; inactive means no such curve, though single readings can be large; an effect the other way counts as inactive or inconclusive. Unless noted, on the % scale 0 is the no-effect control and ±100 the full control effect.

SMILES | IL1B secr inh | TDP1 cell noCPT | ALOX12 inh | HT1080-NT tox | HT1080 IDH1KD tx | TDP1 cell CPT
c1ccc(CNc2ncnc3sc4c(c23)CCC4)nc1 | 7.9 | 14.6µM* | 245.4% | -0.8% | -4.9% | ?
Cc1ccc(-c2c(C)nn3c2NC(=O)CCC3=O)cc1S(=O)(=O)NCCc1ccc(Cl)cc1 | / | / | 11.0% | / | / | /
CCOC(=O)[C@H]1[C@H]2COc3ccc(Br)cc3[C@H]2N2C(=O)CN(Cc3ccc(C)cc3)C(=O)[C@@]12C | -58.8* | ? | ? | -1.3% | -8.8% | ?
O=C(CCl)N1CCN(S(=O)(=O)Cc2ccccc2)CC1 | -99.6* | 4.61µM* | -11.3% | ? | ? | 18.4µM*
Cc1noc(/C=C/c2ccco2)c1S(=O)(=O)N1CCC(C(=O)NC(C)c2ccccc2)CC1 (configuration not stated) | -14.0 | ? | 25.1% | -1.4% | -2.7% | -26.8%
C/C(=N\OCC(=O)NC12CC3CC(CC(C3)C1)C2)c1cc2ccccc2o1 | -90.7* | ? | -13.0% | ? | ? | 20.6µM*
CCN(CC)C(=O)N1CCN(Cc2nc(C(C)C)no2)CC1 | / | / | 34.3% | / | / | /
CCCCN(CC)S(=O)(=O)c1ccc(C(=O)Nc2nnc(CSC)o2)cc1 | 28.5 | 14.6µM* | 0.0% | -29.6% | ? | ?
O=C(Nc1ccc2oc(-c3ccccc3)nc2c1)c1ccncc1 | -5.5 | 11.6µM* | ? | -10.8% | -18.9% | 16.4µM*
CN1C(=O)C(O)(CC(=O)c2ccccn2)c2cc(Br)ccc21 (configuration not stated) | 85.7 | 5.17µM* | ? | ? | -21.0% | 5.8µM*
CCCCCC(=O)Nc1cc(S(=O)(=O)N2CCCCC2)ccc1N1CCCCC1 | -18.5 | 14.6µM* | 13.6% | -16.0% | -26.8% | ?
COc1cccc(CNC(=O)c2cccn2-c2nnc(N3CCCC3)s2)c1 | / | ? | -14.9% | / | / | ?
COc1cccc2cc(-c3csc(-c4ccccc4F)n3)c(=O)oc12 | / | / | -26.9% | / | / | /
CCS(=O)(=O)N1C[C@@H]2CN(Cc3ncc[nH]3)C[C@]2(C(=O)O)C1 | / | / | 100.1% | / | / | /
O=C1NC(c2cccs2)Nc2ccccc21 (configuration not stated) | 1.5 | 8.2µM* | 17.6% | -0.1% | 0.3% | 5.17µM*
O=C(c1n[nH]c2c1CCCC2)N1CCC2(CC1)N=C(c1ccccc1)NO2 | / | / | 40.7% | / | / | /
Fc1ccc(-c2ccnc3nc(N4CCN(c5ccccc5)CC4)nn23)cc1 | 0.0 | 6.5% | -29.9% | 12.6% | 7.6% | -2.0%
COc1ccccc1NC(=O)Cn1nnc(C(=O)NCc2cccs2)c1N | 37.3 | 0.461µM* | -4.8% | 2.31µM* | 2.06µM* | 0.581µM*
CCOC(=O)c1oc2cccc(OCC(O)CNC(C)C)c2c1C (configuration not stated) | -50.1* | ? | 0.0% | ? | ? | 20.6µM*
O=C(NCC1CCCO1)C(c1ccc(F)cc1)N(CC1CCCO1)C(=O)c1ccc(-c2ccccc2)[nH]1 (configuration not stated) | -7.7 | ? | -9.7% | 16.0% | 7.6% | -11.2%
CCCCCCCOC(=O)C1=C(C)Nc2ncnn2C1c1cccs1 (configuration not stated) | -10.9 | 13µM* | 0.0% | -19.5% | -14.9% | ?
C=CCn1c(=N)n(CC(=O)OCC)c2ccccc21 | 26.4 | 13.8% | -0.3% | 5.5% | 15.4% | -4.4%
CC/C(=C\c1oc2cc3ccccc3cc2[n+]1CC)Nc1ccccc1 | -106.8* | 13µM* | -26.6% | -28.6% | ? | 4.61µM*
CCN(CC)CC1CN(N=Cc2ccc([N+](=O)[O-])o2)C(=O)O1 (configuration not stated) | 8.1 | 16.4µM* | 12.1% | -19.7% | -16.8% | 14.6µM*
Cc1ccc(NC(=S)N/N=C2\CCCCC2C)cc1 (configuration not stated) | 4.3 | 9.2µM* | ? | ? | ? | 5.17µM*
SMILES | IL1B secr inh | TDP1 cell noCPT | ALOX12 inh | HT1080-NT tox | HT1080 IDH1KD tx | TDP1 cell CPT
CCOc1ccc(/C=C2\SC(=S)NC2=O)cc1OC | 10.9 | ? | -8.7% | -23.0% | -18.7% | ?
CN(Cc1ccccc1)c1ncccc1CNC1CCSCC1 | / | / | 27.0% | / | / | /
COc1ccccc1-c1noc2nc(Nc3cccc(Cl)c3)ccc12 | / | / | 28.2µM* | / | / | /
COc1ccc(NC(=O)c2cccc(N3CCCS3(=O)=O)c2)cc1OC | / | -14.8% | -26.7% | / | / | ?
CCOC(=O)c1c(-c2ccccc2)c2cc(OC)ccc2n1CCCN(C)C | -50.4* | ? | 8.3% | -17.3% | -3.8% | ?
COCCN1C(=O)CS(=O)(=O)C12CCN(C(=O)C1(c3ccccc3)CC1)CC2 | / | / | 4.8% | / | / | /
Cc1cc(C)c(C#N)c(SCc2nnc(-c3ccccc3[N+](=O)[O-])o2)n1 | -2.5 | 20.6µM* | -1.1% | ? | -22.5% | 25.9µM*
Cc1ccc(C)c(NC(=S)NNC(=O)c2sccc2C)c1 | 17.5 | -11.3% | 23.7% | 8.91µM* | ? | -8.6%
CNc1cccnc1C=NNC(N)=S | 80.3 | 0.92µM* | 0.8% | -17.4% | ? | 1.16µM*
COc1ccc(C(=O)Nc2ccccc2[N+](=O)[O-])cc1S(=O)(=O)N1CCOCC1 | -61.8* | ? | 2.1% | -0.6% | -8.1% | -2.4%
CCCc1cc(=O)oc2cc(C)cc(OCC(=O)Nc3ccccn3)c12 | 25.8 | -24.5% | -17.4% | 7.3% | 0.6% | ?

Source: PubChem (National Center for Advancing Translational Sciences (NCATS))
